We go through 14 compounds from PubChem BioAssay (NCATS).

Each structure is given as a SMILES string. The source made the active and inactive calls. Calls come from the whole dose curve. Where a SMILES comes first, the peptide text is derived from it. The star is where a group is joined. AMC = Cc1cc(=O)oc2cc(N*)ccc12; Cbz = O=C(OCc1ccccc1)*
Potency is the fitted concentration of half-maximal effect.

In the first assay the target is Catechol O-methyltransferase (Homo sapiens) (UniProt P21964). Put plainly: Confirmatory Screen for Target Class Profiling of Small Molecule Inhibitors of Methyltransferases (AID 1745852). For activity change, negative = inhibition: % is set by controls: 0 for no effect and ±100 for the full control effect. As to conditions: MTase-Glo luminescence, SAH detection, recombinant enzyme; measured here: COMT max response; stronger effect = lower value.
Chain of Catechol O-methyltransferase (Homo sapiens) (P21964 whole entry, looked up): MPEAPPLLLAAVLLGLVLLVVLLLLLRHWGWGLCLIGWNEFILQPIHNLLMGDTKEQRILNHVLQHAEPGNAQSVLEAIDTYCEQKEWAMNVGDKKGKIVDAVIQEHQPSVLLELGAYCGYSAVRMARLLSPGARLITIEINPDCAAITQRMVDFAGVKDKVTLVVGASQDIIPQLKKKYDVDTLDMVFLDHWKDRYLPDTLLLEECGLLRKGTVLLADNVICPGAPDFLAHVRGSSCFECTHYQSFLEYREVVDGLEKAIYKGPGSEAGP
For `COc1c2c(c(C)c3c1C(=O)OC3)OC1(C)CC(O)C34OC(OC)(CC(O)C3(C)C1C2)OC4(C)C` (stereo not drawn), the activity is -15%.

On to `COc1c2cc(c(O[C@@H]3O[C@H](CO)[C@@H](O)[C@H](O)[C@H]3O)c1OC)CCCCC(O)CCc1ccc(O)c-2c1` (stereo partly drawn), for which the activity was -87.3%.

For `Nc1ncnc2c1ncn2[C@H]1O[C@@H](C(=O)N2CCN(CC(=O)Nc3cccc4c3CNC4=O)CC2)[C@H](O)[C@@H]1O`, the activity is -12.8%.

Consider `COc1cc(/C=C/C(=O)O[C@H]2[C@@H]3C=CO[C@@H](O[C@@H]4O[C@H](CO)[C@@H](O)[C@H](O)[C@H]4O)[C@@H]3[C@@]3(CO)O[C@@H]23)ccc1O`, for which the activity was -66.9%.

On to `C=C1CC/C=C(/CO)C(=O)C[C@@H]2[C@@H]1C[C@@]2(C)COC(C)=O`, for which the activity is -65.6%.

As to `CC1=CC(=O)C(=C(C)C)CC2C(C)(O)CCC12O` (stereo not drawn), the activity is -81.2%.

Take `CC1CCCCCCCc2cc(O)cc(O)c2C(=O)O1` (stereo not drawn): the activity is -69.9%.

For the compound `CC(=O)OC/C(=C/C(=O)O)CC[C@@H]1C(CO)=CC[C@@H]2C(C)(C)CCC[C@@]12C`, the activity was -82.3%.

`COc1cc(/C=C/C(=O)OCC2OC(OC3(CO)OC(CO)C(O)C3O)C(O)C(O)C2O)ccc1O` (stereo not drawn): the activity is -68.2%.

Turning to `CC(=O)OC1CC(=O)C2(C)C3CC4=C(OC(C)CC4=O)OC3(C)CCC2C1(C)C` (stereo not drawn), the activity was -40.9%.

For the compound `Cc1cc(=O)oc2cc(NC(=O)[C@H](CCC(=O)O)NC(=O)[C@H](CC(C)C)NC(=O)[C@H](CC(C)C)NC(=O)OCc3ccccc3)ccc12` (Cbz-Leu-Leu-Glu-{AMC}), the activity was -1.08%.

As to `CC1(CO)CC(O)C2(C)CCC3(C)C(=CCC4C5(C=O)CCC(OC6OC(C(=O)O)C(O)C(O)C6OC6OC(C(=O)O)C(O)C(O)C6O)C(C)(C)C5CCC43C)C2C1` (stereo not drawn), the activity was -73.8%.

For the compound `CC(=O)c1c(C)cccc1O[C@@H]1O[C@H](CO)[C@@H](O)[C@H](O)[C@H]1O`, the activity is -68.9%.

For `CCOc1ccc(-c2cc(NC(=O)c3c(F)cccc3F)c(C(=O)O)s2)cc1`, the activity is -2.79%.

The next assay addresses Guanidinoacetate N-methyltransferase (Homo sapiens) (UniProt Q14353). The description is as above. As to conditions: MTase-Glo luminescence, SAH detection, recombinant enzyme; activity change, negative = inhibition: at 57.3 µM (top of the series) unless noted.
As for `COc1c2c(c(C)c3c1C(=O)OC3)OC1(C)CC(O)C34OC(OC)(CC(O)C3(C)C1C2)OC4(C)C` (stereo not drawn), the activity change, negative = inhibition was -2.68% [at 29.8 µM].

As to `COc1c2cc(c(O[C@@H]3O[C@H](CO)[C@@H](O)[C@H](O)[C@H]3O)c1OC)CCCCC(O)CCc1ccc(O)c-2c1` (stereo partly drawn), the activity change, negative = inhibition was -7.96% [at 29.8 µM].

Consider `Nc1ncnc2c1ncn2[C@H]1O[C@@H](C(=O)N2CCN(CC(=O)Nc3cccc4c3CNC4=O)CC2)[C@H](O)[C@@H]1O`, for which the Potency was 21.5 µM (active).

For the compound `COc1cc(/C=C/C(=O)O[C@H]2[C@@H]3C=CO[C@@H](O[C@@H]4O[C@H](CO)[C@@H](O)[C@H](O)[C@H]4O)[C@@H]3[C@@]3(CO)O[C@@H]23)ccc1O`, the activity change, negative = inhibition was 0% [at 29.8 µM].

Consider `C=C1CC/C=C(/CO)C(=O)C[C@@H]2[C@@H]1C[C@@]2(C)COC(C)=O`, for which the activity change, negative = inhibition is 0%.

With `CC1=CC(=O)C(=C(C)C)CC2C(C)(O)CCC12O` (stereo not drawn), the activity change, negative = inhibition amounted to 0.373%.

Take `CC1CCCCCCCc2cc(O)cc(O)c2C(=O)O1` (stereo not drawn): the Potency is 30.4 µM (active).

Regarding `CC(=O)OC/C(=C/C(=O)O)CC[C@@H]1C(CO)=CC[C@@H]2C(C)(C)CCC[C@@]12C`, the activity change, negative = inhibition is -4.99%.

Take `COc1cc(/C=C/C(=O)OCC2OC(OC3(CO)OC(CO)C(O)C3O)C(O)C(O)C2O)ccc1O` (stereo not drawn): the activity change, negative = inhibition is -1.33% [at 29.8 µM].

For the compound `CC(=O)OC1CC(=O)C2(C)C3CC4=C(OC(C)CC4=O)OC3(C)CCC2C1(C)C` (stereo not drawn), the activity change, negative = inhibition came to 0.0637% [at 29.8 µM].

For the compound `Cc1cc(=O)oc2cc(NC(=O)[C@H](CCC(=O)O)NC(=O)[C@H](CC(C)C)NC(=O)[C@H](CC(C)C)NC(=O)OCc3ccccc3)ccc12` (Cbz-Leu-Leu-Glu-{AMC}), the activity change, negative = inhibition turned out to be 0%.

`CC1(CO)CC(O)C2(C)CCC3(C)C(=CCC4C5(C=O)CCC(OC6OC(C(=O)O)C(O)C(O)C6OC6OC(C(=O)O)C(O)C(O)C6O)C(C)(C)C5CCC43C)C2C1` (stereo not drawn): the activity change, negative = inhibition was determined as 0.442% [at 19.1 µM].

As for `CC(=O)c1c(C)cccc1O[C@@H]1O[C@H](CO)[C@@H](O)[C@H](O)[C@H]1O`, the activity change, negative = inhibition was -2.96%.

For `CCOc1ccc(-c2cc(NC(=O)c3c(F)cccc3F)c(C(=O)O)s2)cc1`, the activity change, negative = inhibition is 0.993%.
